Experimental data published in PMC12136788.
Where a chain is given by its changes, count along the chain named. Over roughly 5,800 sequences, “enrichment r” has its median near 0.54; the highest 2% begin near 16. The entries come from a sample that favours the highest values as a whole.

B1: chr20:54218986:54219149:+|CDS|ENSG00000101132|unk|FALSE|unique (ssRNA)
RNA: GGGAGUUCUACAGUCCGACGAUCAAAUUUGCAAGAAGAAAUUGACGCCUUAGAAUCCAGAGUGGAAUCAAUUCAGCGAGUGUUAGCAGAUUUGAAAGUUCAGUUGUAUGCAAAAUUCGGGAGCAACAUAAACCUUGAAGCUGACAACAGAGGAUUGAGCAUCA
B2: chr5:136988535:136988636:-|CDS|ENSG00000152377|msi1|total|mutant (ssRNA)
RNA: GGGAGUUCUACAGUCCGACGAUCGGAAAGCAUCAGGCUUGGUGGCAGCUGAGAUAUGCCUUUUGUUUGGCAGGGUUUGACACCCGCAUCCUGCCCAUCUGCAAGGACUCCCUGGGCUGGAUGUUCAACAAGUUGGACAUGAACCAACAGAGGAUUGAGCAUCA
B3: ENSG00000107863:be:win_3301|CDS|ENSG00000107863|bound_else_gene|NA|bound_elsewhere_windowed (ssRNA)
RNA: GGGAGUUCUACAGUCCGACGAUCAAGGAAGAGUCGGAAAGGAAACUUCUCAGUAAAGAUGAUACCAGUCCCCCAAAAGACAAAGGCACAUGGAGAAAAGGCAUUCCAAGUAUCAUGAGAAAGACAUUUGAGAAAAAGCCAACUCAACAGAGGAUUGAGCAUCA
B4: ENSG00000136451:be:win_2301|3pUTR|ENSG00000136451|bound_else_gene|NA|bound_elsewhere_windowed (ssRNA)
RNA: GGGAGUUCUACAGUCCGACGAUCAAAAAUCUACAAAUUGUGUUUUGCUAAGAAAAGCCUCAACUGACAGAGGAGAAGUCAAGUGUGUGGACAGGCAAGCUCCUAAUAAACAGAGUCCAGUGGGAUUCCUAUUUAGGAGCCAAGCAACAGAGGAUUGAGCAUCA
B5: chr10:123166816:123166917:+|3pUTR|ENSG00000154473|unk|FALSE|unique (ssRNA)
RNA: GGGAGUUCUACAGUCCGACGAUCAAAAACUUAAAGGUAUAUUAGCAGGUUAGCCUUUGUUCUGUGGGAGAUCCAGGCCUUGUUAGAAGGACCAAGGCCAGAAUGCCCAGUUUAGCCUUAGCAUUCAAACCCUUCAUUGUUUUUCAACAGAGGAUUGAGCAUCA
B6: chr12:48653210:48654175:-|three_prime_utr|ENSG00000139620|control|control|control (ssRNA)
RNA: GGGAGUUCUACAGUCCGACGAUCGCACCAUUGUCUCAGAGUGGAUUGGCUACUGCAAAUGGGAAGCCAGAACCCACUUCUAUUAGUUGAUAGUUUGGGGAACCAUUUUACUUUGGUGGAUUUAAAUUUCUCGUUCUUCAAAGACAACAGAGGAUUGAGCAUCA
B7: chr3:62294290:62294391:+|3pUTR|ENSG00000144724|msi1|FALSE|unique (ssRNA)
RNA: GGGAGUUCUACAGUCCGACGAUCAACUAGUCCUCUAAAAAUUCCCUAUUACUCCUAUAGCAAUCUAAUAAAAACUACCUACAUAGUUACUGUUUUCUUUCCUUCUUUGCCAAAUGUUUUAUAAUAAAUCUCUUAAUUACAUACCAACAGAGGAUUGAGCAUCA
B8: chr7:107760707:107760808:+|3pUTR|ENSG00000105879|unk|total|mutant (ssRNA)
RNA: GGGAGUUCUACAGUCCGACGAUCAAACAUGAAAUAUGCCGUAUGCAGAUAUCAUUUAUCCGACCGUUUGCCGUGUAUACAUUCCGAACAUACUUCUUUUGACAAAGGGUGAUCUGAUUGCUAAUUUACCAUUUUAUUCUGUCACAACAGAGGAUUGAGCAUCA
B9: chr7:107760707:107760808:+|3pUTR|ENSG00000105879|unk|FALSE|unique (ssRNA)
RNA: B8 RNA with C38U, C39A, C59U, C60A, C63U, C64A, C70U, C71A, C83U, C84A
B10: chr1:162523450:162523604:+|3pUTR|ENSG00000152332|msi1|total|mutant (ssRNA)
RNA: GGGAGUUCUACAGUCCGACGAUCAGACUAAGUUGUGCCAGAUGUAAAUCAACCCCUCUUUCCGUUUACUUCCGACUUUGUAUCCGCUCAUCUUUUUUGCCGUAAAUCUACCGUUUUAAGGUUUCUCAAGAUGUGGCUCUACCUCAACAGAGGAUUGAGCAUCA
B11: chr1:965281:965395:+|3pUTR|ENSG00000187961|unk|FALSE|unique (ssRNA)
RNA: GGGAGUUCUACAGUCCGACGAUCCCAUCCGUUCACGUCUCUGCAUCCAUUCCUUCAUGUCUUUAUUUAGUUGUUUAUUUAUUUAGUUAUUUAUCUUAUUUAUUGAGGGGUGAGGAGUGCCACGGCUGCCCGUUUACACCUUUACAACAGAGGAUUGAGCAUCA
B12: chr11:130144177:130144243:+|3pUTR|ENSG00000084234|msi1_unk|total|mutant (ssRNA)
RNA: GGGAGUUCUACAGUCCGACGAUCAUGAGGGUGUCCGCUGCUGCUUUCCUUCGGAAUCCAGUGCUUCCACAGAGAUCCGCCUGCCGCUUAUAUUUGACAUUCUUCACUGUCUGUUGUUUACCUACCGCCGCUUUUUACCGUUCACAACAGAGGAUUGAGCAUCA
B13: chr3:62294290:62294391:+|3pUTR|ENSG00000144724|msi1|total|mutant (ssRNA)
RNA: B7 RNA with U27C, A28C, U57C, A58C, U83C, A84C
B14: chr10:119167843:119167906:-|3pUTR|ENSG00000165672|msi1_unk|FALSE|overlapping (ssRNA)
RNA: GGGAGUUCUACAGUCCGACGAUCUGCAUGAUCCCUCAUCCCUGAAAUUGAGUUUAUGUAGUCAUUUUACUUAUUUUAUUCAUUAGCUAACUUUGUCUAUGUAUAUUUCUAGAUAUUGAUUAGUGUAAUCGAUUAUAAAGGAUACAACAGAGGAUUGAGCAUCA
B15: chr1:229660051:229660152:+|3pUTR|ENSG00000135763|msi1|FALSE|bound_elsewhere (ssRNA)
RNA: GGGAGUUCUACAGUCCGACGAUCCUCAUUCAUAGUCUCAGUUACCCAGAUAACCUCGGUUGUCACCUUGGAGUAUCUUGUUGUAGUCCCUUUACUAUGUGUAUGUAUAUAGAUGUGCAUAUAAAUAUAUAUAGUAGCUAAAUUCAACAGAGGAUUGAGCAUCA
B16: chr1:162523450:162523604:+|3pUTR|ENSG00000152332|msi1|FALSE|unique (ssRNA)
RNA: B10 RNA with C61U, C62A, C71U, C72A, C83U, C84A, C99U, C100A, C110U, C111A
B17: chr17:77216858:77216994:+|3pUTR|ENSG00000129657|unk|FALSE|bound_elsewhere (ssRNA)
RNA: GGGAGUUCUACAGUCCGACGAUCUGUUUCUACCUUUAGUACCUUGCCACUCUUUUAAAACGCUGCUGUCAUUUCCCAUUUCUUAGUACUAAUGAUUCUUUGAUUCUCCCUCUAUUAUGUCUUAAUUCACUUUCCUUCCUAAAUCAACAGAGGAUUGAGCAUCA
B18: chr1:965281:965395:+|3pUTR|ENSG00000187961|unk|total|mutant (ssRNA)
RNA: B11 RNA with U67C, A68C, U83C, A84C

Molecular target: MSI1 full-length (mouse, UniProt Q61474 1-362)
Assay: nsRBNS (natural sequence RNA bind-n-seq); RBNS binding buffer (assumed for nsRBNS): 25 mM Tris pH 7.5, 150 mM KCl, 3 mM MgCl2, 0.01% Triton X-100, 500 ug/ml BSA, 20 U/ml SUPERase-In, 4 C; UNK is unkempt and MSI1 is Musashi-1; names of the RNAs are library labels; protein concentration not given here; high values mean tight binding

Sequence of MSI1 full-length (Q61474 whole entry): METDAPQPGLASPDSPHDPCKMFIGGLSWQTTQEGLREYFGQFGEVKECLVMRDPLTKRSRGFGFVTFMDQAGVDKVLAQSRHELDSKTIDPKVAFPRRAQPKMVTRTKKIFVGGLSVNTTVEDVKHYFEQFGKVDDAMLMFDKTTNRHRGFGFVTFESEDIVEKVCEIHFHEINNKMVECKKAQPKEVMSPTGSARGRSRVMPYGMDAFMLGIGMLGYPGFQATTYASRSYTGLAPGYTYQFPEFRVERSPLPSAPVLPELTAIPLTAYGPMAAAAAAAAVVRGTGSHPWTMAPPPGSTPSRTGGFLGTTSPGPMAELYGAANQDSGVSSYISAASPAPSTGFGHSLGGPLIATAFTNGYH

Binder | binding signal
B1 | 0.378 enrichment R
B2 | 0.511 enrichment R
B3 | 0.359 enrichment R
B4 | 0.431 enrichment R
B5 | 5.77 enrichment R
B6 | 0.61 enrichment R
B7 | 32 enrichment R
B8 | 0.319 enrichment R
B9 | 56.7 enrichment R
B10 | 0.276 enrichment R
B11 | 64.6 enrichment R
B12 | 0.557 enrichment R
B13 | 8.49 enrichment R
B14 | 1.93 enrichment R
B15 | 3.57 enrichment R
B16 | 19.3 enrichment R
B17 | 6.66 enrichment R
B18 | 8.96 enrichment R
